A selection: hits, their analogues and other compounds. The true share with any hit is near 2.6%.
eIF4H FP inh: inhibitors of RNA binding by human eIF4H; actives 0.94% (n = 290,000); inhibition, % at 35 µM; AID 2012; eIF4H fluorescence polarization binding assay;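 note: calls also rest on retests at 20 µM and on dose response follow-up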
PABP polyA inh: PABP-poly(A) binding inhibition. P11940. PABP-poly(A) RNA binding, fluorescence polarization. inhibition, % at 35 µM. actives 1% (n = 290,000);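 note: calls also rest on retests at 20 µM and on dose response follow-up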
PHOSPHO1 block: blocks human PHOSPHO1 phosphatase activity; Q8TCT1; recombinant PHOSPHO1, absorbance phosphatase assay; inhibition, % at 13.3 µM; actives 1.1% (n = 290,000); AID 1565; in the data active = inhibition above about 60%
Target sequence (Q8TCT1 whole entry, looked up): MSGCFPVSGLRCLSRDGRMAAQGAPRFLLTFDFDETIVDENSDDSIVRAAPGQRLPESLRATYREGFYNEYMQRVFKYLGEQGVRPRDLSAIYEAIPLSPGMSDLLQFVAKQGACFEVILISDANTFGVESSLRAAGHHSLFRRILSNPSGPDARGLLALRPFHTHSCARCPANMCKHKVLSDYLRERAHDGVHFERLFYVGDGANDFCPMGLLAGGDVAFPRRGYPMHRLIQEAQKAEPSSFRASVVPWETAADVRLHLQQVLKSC
MLLE-PAM2 inh: inhibitors of microRNA-mediated deadenylation, human PABP1 MLLE binding; GST-MLLE / FITC-PAM2 fluorescence polarization; inhibition, % at 20 µM; actives 0.36% (n = 360,000); AID 588489; P11940; in the data active = inhibition above about 35%, passing the limit was not always enough;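 note: plate controls were DMSO wells with GST-MLLE for no effect and wells lacking GST-MLLE protein for full effect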
CRFR2-BP antag: CRF-BP/CRF-R2 complex antagonism; inhibition, % at 11.8 µM; actives 0.59% (n = 350,000); AID 588475; HEK293 CRF-R2/CRF-BP, CRF-induced calcium fluorescence;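 active = inhibition of the ligand-induced calcium signal above about 50% at the single tested concentration, limit read from the data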
Numbers without * were called inactive; ? = inconclusive; · = not tested or not shown; + = active, no number. Unless noted, the rule behind the calls is not given here.

SMILES	eIF4H FP inh	PABP polyA inh	PHOSPHO1 block	MLLE-PAM2 inh	CRFR2-BP antag
CCc1nc2ccc(C(=O)NCCCN3CCCC3=O)cn2c1N(C=O)CC	·	·	·	-6	·
CSC1=N/C(=C\c2ccc(C)s2)C(=O)S1	16	3	-10	11	33
Cc1ccccc1-n1c2nc(=O)n(C)c(=O)c-2cc2ccccc21	83	66*	33	-41	-29
Cc1ccccc1CN(C)CC(=O)Nc1cccc(S(=O)(=O)N(C)c2ccccc2)c1	-5	-18	62*	-23	14
N#Cc1ccsc1NC(=O)c1cccc(-n2cnnn2)c1	67	38*	18	-83	-4
CC(C)(C)NC(=O)C[C@H]1C[C@H](C(=O)N2CCCCC2)[C@@]2(C)c3[nH]c4ccc(Cl)cc4c3CCN2C1=O	·	·	·	4	30
O=C(CSc1nnc2scc(-c3ccccc3)n12)N1CCN(Cc2ccccc2)CC1	-14	-7	-24	11	7
O=C1c2ccccc2-c2onc3c(Oc4ccccc4)cc(O)c1c23	85*	83*	31	·	·
COC(=O)c1ccc(CSc2nc3scc(-c4cccs4)c3c(=O)[nH]2)o1	54*	20*	72*	-17	27
COc1cc(/C=N/NC(=O)c2cc(O)cc(O)c2)ccc1OC(=O)c1ccccc1	81*	94*	1	-5	17
CCC1NC(=S)NC(C)=C1C(=O)c1ccccc1 (centres undefined)	-6	9	-8	-121	12
Cc1nnsc1-c1onc(C)c1C(=O)O/N=C/c1ccc(Cl)cc1	-12	11	45	8	125*
CCOc1ccccc1N1C(=O)CC(Sc2n[nH]c(-c3ccccc3)n2)C1=O (centres undefined)	-4	-10	32	22	-1
CCCCCC(=O)N/N=C/c1cc(Br)c(O)c(OC)c1	5	11	-3	1	-12
Cc1nc2sc3c(c2c(=O)[nH]1)CCC3	1	5	20	-8	-3
O=C(C1=C[C@@H]2[C@H]3C(=O)N(c4ccccc4Cl)C(=O)[C@H]3[C@@H](C(=O)c3ccc(Cl)cc3)N2C=C1)c1ccccc1	52*	12	5	·	·
CCc1ccc(C(O)c2ncc(-c3ccccc3C(F)(F)F)[nH]2)cc1 (centres undefined)	·	·	·	-1	·
COc1ccc(NC(=O)c2cc(C3CCCCN3C(=O)CCc3ccccc3)on2)c(C)c1 (centres undefined)	·	·	·	13	·
CSc1nnc(-c2ccco2)c(-c2ccco2)n1	97*	94*	-32	26	3
O=C1/C(=C/C=C/c2ccco2)SC(=S)N1c1ccc(O)cc1	80*	77*	22	-46	-16
S=c1[nH]nc(Cc2ccccc2)n1Cc1ccco1	-1	-7	25	-8	-19
O=C(NCC1CCCCC1)c1ccc2nc([C@@H]3O[C@H](CO)[C@@H](O)[C@H]3O)[nH]c2c1	·	·	·	-8	·
FC(F)(F)c1cccc(NC(=S)NCc2ccccn2)c1	-6	4	-5	21	16
CCOC(=O)c1c(C)[nH]c(C(=O)OCC(=O)Nc2sc(C(=O)N(C)C)c(C)c2C(=O)OCC)c1C	·	·	·	-7	87*
Cc1ccc(Cl)cc1N1CCN(C(=O)CNC(=O)c2ccc(Br)o2)CC1	·	·	·	0	4
SMILES	eIF4H FP inh	PABP polyA inh	PHOSPHO1 block	MLLE-PAM2 inh	CRFR2-BP antag
COc1ccc(OCCSc2nnc(CC(=O)Nc3cccc(Cl)c3Cl)n2C)cc1	-2	32	56	-107	-4
Cc1ccc(OCC(=O)N2CCN(C(=O)c3cccs3)CC2)cc1	+	67*	-13	3	-9
N#Cc1c(=O)c2nc(NCCCO)ncc2n2c(=O)c3ccccc3[nH]c12	78*	35*	-14	16	-7
Cc1ccccc1S(=O)(=O)NC(=O)C1(C)CCN1C(=O)CC1CCCCC1 (centres undefined)	·	·	·	3	·
C[C@@H]1CN([C@H](C)CO)C(=O)CCCn2nncc2CO[C@H]1CN(C)C(=O)NC1CCCCC1	·	·	·	-17	16
CC(C)CN1CCC1(C)C(=O)Nc1cccc(C#N)c1 (centres undefined)	·	·	·	-8	·
O=C(COc1ccc(Br)cc1Br)NC(=S)N1CCCc2ccccc21	8	48	83*	23	-4
O=C(COc1cccnc1[N+](=O)[O-])N1CCc2ccccc21	-7	-9	16	6	-4
Cc1c(O)c(CN2CCCCC2)cc2c1oc(=O)c1ccccc12	-8	-8	40	-17	59*
c1csc(Cc2nn3c(-c4ccncc4)nnc3s2)c1	72	25	72*	-6	-12
CCN(CC(=O)Nc1ccc(NC(C)=O)cc1)C(=O)c1ccc(=O)n(C)n1	·	·	·	4	98*
CCSC(=O)N=Nc1ccc(O)cc1	·	·	·	29	2
O=C(CSc1nnc(CNc2ccc(F)cc2)n1Cc1ccco1)N1CCOCC1	6	4	88*	-105	14
CCOC(=O)c1sc(=S)n(C)c1NC(=O)c1ccc(OC)cc1	-9	1	-100	31	6
COc1ccc(C2C=C(c3ccc(C)cc3)Nc3ncnn32)cc1 (centres undefined)	1	13	24	41*	-34
CCc1cc(-c2n[nH]c(=S)n2Cc2ccccc2)cs1	-8	-18	92*	-11	4
CC(=O)C1=C(C)NC(SCC(=O)c2ccc(F)cc2)=C(C#N)C1c1ccco1 (centres undefined)	27	37	43	-37	-4
O=C(Nc1ccccc1)OC[C@@H]1C=CS(=O)(=O)N1Cc1ccc(Br)cc1	·	·	·	-8	·
COc1ccc(C(CC(=O)NCc2ccccc2)Sc2n[nH]c(-c3ccccc3)n2)cc1 (centres undefined)	86*	54*	-5	12	4
CCOC(=O)N1CCN(C(=O)c2cccc(-n3c(=S)[nH]c4cc(Cl)ccc4c3=O)c2)CC1	2	4	64*	-13	-5
CC(=O)Nc1ccc(CN2C(=O)C(C)(C)ON=C2c2ccc(C(F)(F)F)cc2)cc1	·	·	·	1	·
Cc1csc2nc(CSc3nc4ccccc4o3)cn12	14	19	61*	8	13
COc1ccccc1C(=O)NCCC(=O)N1CCN(c2ccccc2O)CC1	·	·	·	-4	71*
CC(=O)c1ccc([N+](=O)[O-])c(CS(=O)(=O)c2ccc(Cl)cc2)c1	85	11	·	-14	17
CCn1c(SCC(=O)Nc2ccccc2F)nnc1-c1ccoc1C	6	-5	42	-11	-4
NC(=S)N/N=C\c1ccc(-c2cccc(Cl)c2Cl)o1	-6	18	95*	-22	1
O=C(CSc1ncccn1)N(Cc1cccnc1)C(CCc1ccccc1)c1nc2ccccc2[nH]1 (centres undefined)	·	·	·	-5	·

From PubChem
